“And” between values parts separate entries of the source, which are not always exact repeats. Identical values can stand only once. The whole screen tested about 5,500 compounds, of which about 2,000 (36%) were called active. Roughly 18% stayed inconclusive and do not appear here. No stated cut-off is given here; in the data, active means normalized growth mostly below about 0.91 (no sharp cut-off); inconclusive means no clear call, values can overlap the other calls; inactive means mostly above about 0.92. The list shows a part of the results.
Assay: chemical genetic growth profiling, strain panel (AID 1159580);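 further: tested at 20 µM; growth read once vehicle control cultures reached saturation at 30 °C; 1 = growth at the plate median or of vehicle wells; lower values mean less growth of the strain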
Settings: S. cerevisiae deletion strains, growth OD

Measured: normalized growth

COC1=CC23CCCN2CCc2cc4c(cc2C3C1O)OCO4 (stereo not drawn)
inactive: locus YAL013W, strain DEP1, hits give low values 1.01 | locus YAL021C, strain ccr4, hits give low values 1.02 | locus YAL026C, strain drs2, hits give low values 1.03 | locus YAL030W, strain snc1, hits give low values 1.02 | locus YBL061C, strain skt5, hits give low values 1.03 | locus YBR009C, strain hhf1, hits give low values 1.04 | locus YBR021W, strain FUR4, hits give low values 1.01 | locus YBR023C, strain chs3, hits give low values 1.05 | locus YBR171W, strain sec66, hits give low values 1.06 | locus YBR229C, strain ROT2, hits give low values 1.01 | locus YBR231C, strain swc5, hits give low values 1.02 | locus YBR279W, strain paf1, hits give low values 1.03 | locus YCL011C, strain gbp2, hits give low values 1.02 | locus YCL016C, strain dcc1, hits give low values 1.03 | locus YCL029C, strain bik1, hits give low values 1.01 | locus YCL061C, strain MRC1, hits give low values 1.03 | locus YCL069W, strain vba3, hits give low values 1.02 | locus YCR088W, strain abp1, hits give low values 1.03 | locus YDL005C, strain med2, hits give low values 1.02 | locus YDL035C, strain GPR1, hits give low values 0.995 | locus YDL040C, strain nat1, hits give low values 1.02 | locus YDL074C, strain BRE1, hits give low values 1.04 | locus YDL101C, strain DUN1, hits give low values 1 | locus YDL185W, strain tfp1, hits give low values 1.01 | locus YDL192W, strain arf1, hits give low values 1 | locus YDR001C, strain nth1, hits give low values 1.02 | locus YDR069C, strain doa4, hits give low values 1.04 | locus YDR101C, strain arx1, hits give low values 1.01 | locus YDR137W, strain rgp1, hits give low values 1.05 | locus YDR150W, strain NUM1, hits give low values 1.01 | locus YDR159W, strain sac3, hits give low values 1.04 | locus YDR162C, strain NBP2, hits give low values 1.01 | locus YDR195W, strain ref2 1.01 | locus YDR297W, strain sur2, hits give low values 1.02 | locus YDR318W, strain mcm21, hits give low values 0.987 | locus YDR334W, strain swr1, hits give low values 1.03 | locus YDR335W, strain msn5, hits give low values 1.03 | locus YDR388W, hits give low values 1.01 | locus YDR392W, strain spt3, hits give low values 0.971 | locus YDR502C, strain sam2, hits give low values 0.995 | locus YEL003W, strain gim4, hits give low values 1.02 | locus YEL037C, strain rad23, hits give low values 1.02 | locus YEL061C, strain CIN8 (second series), hits give low values 1.02 | locus YEL061C, strain CIN8, hits give low values 1.01 | locus YER015W, strain faa2, hits give low values 1.02 | locus YER016W, strain bim1, hits give low values 1.02 | locus YER110C, hits give low values 1.01 | locus YER111C, strain swi4, hits give low values 1.03 | locus YER155C, strain BEM2 (second series), hits give low values 1.04 | locus YER155C, strain BEM2, hits give low values 1 | locus YER167W, strain BCK2, hits give low values 1 | locus YFR010W, strain ubp6, hits give low values 1.03 | locus YGL078C, strain dbp3, hits give low values 0.997 | locus YGL086W, strain mad1, hits give low values 1.03 | locus YGL167C, strain pmr1, hits give low values 1.03 | locus YGL173C, strain kem1, hits give low values 1.04 | locus YGL227W, strain vid30, hits give low values 1.02 | locus YGL240W, strain doc1, hits give low values 1.04 | locus YGL248W, strain PDE1, hits give low values 0.988 | locus YGL253W, strain hxk2, hits give low values 1.03 | locus YGR078C, strain PAC10, hits give low values 1 | locus YGR135W, strain pre9, hits give low values 0.986 | locus YGR229C, strain SMI1, hits give low values 1 | locus YGR252W, strain gcn5, hits give low values 0.952 | locus YHR013C, strain ard1, hits give low values 1.04 | locus YHR027C, strain rpn1, hits give low values 1.06 | locus YHR030C, strain SLT2, hits give low values 1.01 and 0.963 | locus YHR079C, strain IRE1 (second series), hits give low values 1.01 | locus YHR079C, strain IRE1, hits give low values 0.967 | locus YHR094C, strain hxt1, hits give low values 1.01 | locus YHR129C, strain ARP1, hits give low values 1.01 | locus YHR142W, strain chs7, hits give low values 1.05 | locus YHR200W, strain rpn10, hits give low values 1.01 | locus YIL066C, strain RNR3, hits give low values 1.01 | locus YIL073C, strain SPO22, hits give low values 1.04 | locus YIL125W, strain kgd1, hits give low values 1.01 | locus YIR030C, strain dcg1, hits give low values 1.01 | locus YJL092W, strain hpr5, hits give low values 1.02 | locus YJL095W, strain BCK1 (second series), hits give low values 1.02 | locus YJL095W, strain BCK1, hits give low values 0.983 and 0.975 | locus YJL115W, strain asf1, hits give low values 1.01 | locus YJL129C, strain trk1, hits give low values 1.03 | locus YJL134W, strain LCB3, hits give low values 1.01 | locus YJL154C, strain vps35, hits give low values 1.02 | locus YJL164C, strain tpk1, hits give low values 1.03 | locus YJL166W, strain qcr8, hits give low values 1.03 | locus YJL168C, strain set2, hits give low values 1 | locus YJL187C, strain SWE1 (second series), hits give low values 1
